Measured values as given in PubChem BioAssay (NCI).
This is part of a sample that, as a whole, favours compounds with a hit. Of some 79,000 tested, about 15% had one in any assay. Unmarked numbers belong to inactive results. The source made the active and inactive calls. Cut-off read from the data, not from the text of the source: active = growth inhibition above about 70%; inactive = the rest.

Assays:
[1] = NCI Yeast Anticancer Drug Screen. Data for the rad50 strain (AID 155);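 note: 0% = growth of vehicle-only cultures of the same strain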; conditions: S. cerevisiae rad50 strain growth inhibition, stronger effect = higher value
Outline: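 Relative growth inhibition (compound vs vehicle) was measured in yeast with a defined repair-gene alteration.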

[2] = NCI Yeast Anticancer Drug Screen. Data for the mec2-1 strain (AID 157); conditions: S. cerevisiae mec2-1 strain, stronger effect = higher value
Outline: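 Strain: mec2-1 (DNA repair/cell cycle alteration). Compound exposure, then growth measured; inhibition expressed relative to vehicle.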

[3] = NCI Yeast Anticancer Drug Screen. Data for the sgs1 mgt1 strain (AID 161);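 note: 0% = growth of cultures given vehicle only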; conditions: S. cerevisiae sgs1 mgt1 strain, stronger effect = higher value
Outline: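 Test agents were incubated with a DNA-repair-mutant yeast strain. Growth was then read and compared against vehicle-treated controls.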

[4] = NCI Yeast Anticancer Drug Screen. Data for the cln2 rad14 strain (AID 165);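 note: 0% = growth equal to vehicle treated cultures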; conditions: S. cerevisiae cln2 rad14 strain, stronger effect = higher value
Outline: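 Compounds are applied to the cln2 rad14 yeast strain, and growth is then compared with that of vehicle-treated cultures to give inhibition.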

[5] = NCI Yeast Anticancer Drug Screen. Data for the bub3 strain (AID 167); conditions: S. cerevisiae bub3 mutant strain, stronger effect = higher value
Outline: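 Screening used yeast with an engineered genetic alteration affecting cell cycle control. Compound-exposed cultures were compared with vehicle cultures, and reduced growth was taken as inhibition.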

[6] = NCI Yeast Anticancer Drug Screen. Data for the mlh1 rad18 strain (AID 175); conditions: S. cerevisiae mlh1 rad18 strain growth inhibition, stronger effect = higher value
Outline: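 Read-out is yeast growth inhibition, calculated against vehicle-only controls. The compound was applied to a strain engineered with DNA damage repair alterations.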

[7] = at 5.0 µM (retest, dose inferred, filed as 0.5)
[8] = at 50.0 µM (retest, dose inferred, filed as 5.0)

SMILES | growth inhibition [1, 7] | growth inhibition [1, 8] | growth inhibition ([1]; at 50.0 µM) | growth inhibition [2, 7] [%] | growth inhibition [2, 8] | growth inhibition ([2]; at 50.0 µM) | growth inhibition [3, 7] | growth inhibition [3, 8] | growth inhibition ([3]; at 50.0 µM) | growth inhibition [4, 7] | growth inhibition [4, 8] | growth inhibition ([4]; at 50.0 µM) | growth inhibition [5, 7] | growth inhibition [5, 8] | growth inhibition ([5]; at 50.0 µM) | growth inhibition [6, 7] | growth inhibition [6, 8] | growth inhibition ([6]; at 50.0 µM)
CCOC(=O)c1csc(=S)[nH]1 | 2% | 83% (active) | 76.8% (active) | 2 | 32% | 80.2% (active) | -16% | 95% (active) | 74.5% (active) | 5% | 46% | -12.1% | -6% | 86% (active) | 47% | 15% | 96% (active) | 35.9%
CN(C)CC1CCCCCCCCCCCCC(CN(C)C)C1=O (configuration not stated) | -18% | 42% | 83.7% (active) | -6 | 22% | 77.8% (active) | -15% | 57% | 95.5% (active) | -23% | 20% | 72.2% (active) | -15% | 46% | 88% (active) | -13% | 87% (active) | 39%
CCOC(=O)/C=C(\C)c1ccc([N+](=O)[O-])cc1 | -158% | -127% | 36.1% | -49 | -51% | -17.3% | -65% | -57% | -17.9% | -63% | -69% | -94.7% | -63% | -54% | 17.1% | -153% | -114% | 3.95%
COc1cc(/C=C2/C(=O)N(C(=O)c3ccccc3O)N=C2C)cc(OC)c1OC | -14% | 23% | 64% | 9 | 35% | 16.6% | -8% | 28% | 36.5% | -4% | 26% | 26.4% | 12% | 80% (active) | 77.1% (active) | 20% | 61% | 39.2%
CCCCCCCC/C=C\CCCCCCCC(=O)NCC[N+](C)(C)C | 48% | 99% (active) | 99.2% (active) | 17 | 100% (active) | 99.7% (active) | 53% | 99% (active) | 99.7% (active) | 10% | 99% (active) | 97.4% (active) | 83% (active) | 100% (active) | 99.3% (active) | 10% | 99% (active) | 99.5% (active)
CCCCN(CC(O)c1ccc(Cl)cc1)c1ccccc1 (configuration not stated) | -1% | 99% (active) | 98.8% (active) | -2 | 99% (active) | 98.8% (active) | -6% | 98% (active) | 98.8% (active) | 1% | 93% (active) | 98.5% (active) | 1% | 98% (active) | 95% (active) | 1% | 99% (active) | 96.7% (active)
COc1ccc(/C=C2\SC(=S)N(/C=C(/C#N)C(=O)c3ccc4ccccc4c3)C2=O)cc1OC | -11% | 98% (active) | 97.4% (active) | -18 | 99% (active) | 98.5% (active) | 1% | 98% (active) | 97.2% (active) | -13% | 97% (active) | 95.3% (active) | -22% | 98% (active) | 98.6% (active) | 5% | 99% (active) | 98.3% (active)
O=C(NC(Cc1ccccc1)C(=O)O)c1ccncc1 (configuration not stated) | -2% | -12% | 61.6% | -1 | -7% | 28.9% | 0% | -5% | 63.2% | -1% | -11% | 57.2% | -1% | -2% | 44.1% | -1% | -6% | 46.1%
O=C1c2ccc3c4ccccc4n(Cc4ccccc4)c3c2C(=O)N1c1ccccc1 | 87% (active) | 87% (active) | 92% (active) | 62 | 62% | 93.4% (active) | 39% | 39% | 92.5% (active) | 75% (active) | 75% (active) | 92.2% (active) | 80% (active) | 80% (active) | 91.5% (active) | 47% | 47% | 91.3% (active)
O=CC(=C\c1ccco1)/C(C=O)=C\c1ccco1 | 11% | 25% | 18.1% | 7 | 44% | 5.45% | 11% | 63% | 13% | 2% | 15% | 33.9% | -6% | 33% | -23.6% | 21% | 86% (active) | 71.9% (active)
O=C1c2cc(Br)ccc2NC1(c1c[nH]c2ccccc12)c1c[nH]c2ccccc12 | 98% (active) | 95% (active) | 91.8% (active) | 58 | 90% (active) | 94.8% (active) | 99% (active) | 96% (active) | 94.6% (active) | 98% (active) | 94% (active) | 93.2% (active) | 95% (active) | 95% (active) | 93.8% (active) | 99% (active) | 95% (active) | 92.8% (active)
CC(C)=CCC/C(C)=C/CC/C(C)=C/CSc1ccccc1C(=O)O | 22% | 17% | 76.3% (active) | 10 | 14% | 75.8% (active) | 14% | 10% | 54.5% | 8% | 20% | 10.2% | 18% | 19% | 62.2% | 22% | 18% | 41.5%
Oc1ccc(Br)cc1C=Nc1c(NC2CCCCC2)oc2ccc(Br)cc12 | -4% | 9% | -9.35% | 3 | -2% | 39.4% | 11% | 22% | 41.8% | -18% | 0% | 37% | -12% | 43% | 53.4% | -4% | 29% | 50.5%
COc1cccc(C(c2cc3c(cc2O)OCO3)N2CCCC2)c1O (configuration not stated) | 0% | 52% | 48.2% | 1 | 44% | 46.5% | -5% | 48% | 61.1% | -6% | 24% | 7.85% | 6% | 47% | 41.2% | -1% | 62% | 77% (active)
